Assay outcomes deposited in PubChem BioAssay by National Center for Advancing Translational Sciences (NCATS).
An excerpt weighted towards active compounds, which were near 2.4% of everything screened.
Mito fusion act: blocks mitochondrial division or promotes mitochondrial fusion; S. cerevisiae fusion-defective mutant growth rescue, CellTiterGlo 48 h; Potency, µM (top dose mostly 46.1 µM), actives largely listed as activators; actives 0.23% (n = 320,000); AID 485298; further: nearly all actives have a fitted effect of over 45% in size
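Read-out: ATP-based luminescence (CellTiterGlo, 10 min ambient) reporting growth of fusion-defective ts yeast after 48 hours at 37C on glycerol/ethanol YPEG medium in the presence of compound.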
AT treatment: potential ataxia-telangiectasia treatment | F2112 A-T fibroblasts, KAP-1 phosphorylation AlphaLISA; neocarzinostatin DNA damage 30 min before lysis | Potency, µM (titrated, usually from 57.5 µM), hits mostly activators | actives 0.19% (n = 320,000) | AID 485349; further: nearly all actives have a fitted effect of over 45% in size
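hTERT-immortalized A-T patient fibroblasts (F2112), 500 cells/well in OPTI-MEM, 1% FBS, got compounds for 60 min, then NCS for 30 min at 37C. Lysates were then assayed for phospho-KAP-1 by AlphaLISA (anti-pKAP1 donor, anti-KAP1 acceptor beads), 6 hr at 25C.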
TDP43 rescue: rescues yeast growth from TDP-43 toxicity; Potency, µM (titrated, usually from 46.1 µM), most hits filed as activators; actives 1.8% (n = 410,000); AID 652104; TDP-43 expressing yeast growth rescue, BacTiter-Glo, 24 h; further: nearly all actives have a fitted effect of over 50% in size
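Yeast expressing TDP-43 (pregrown in raffinose, seeded at OD600=0.02 in galactose medium) exposed to compounds 24 hr at 30 deg C. Growth read by BacTiter-Glo luminescence; rescue of toxicity appears as increased signal.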
aSyn yeast inh: rescues yeast growth from alpha-synuclein toxicity | Potency, µM (doses to about 46.1 µM), usual class: activators | actives 0.14% (n = 370,000) | Yeast expressing alpha-synuclein, growth rescue, BacTiter-Glo, 24 h; further: nearly all actives have a fitted effect of over 65% in size
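Screening used galactose-induced yeast with toxic alpha-synuclein levels, exposed to compound for 24 hr at 30 deg C. Cell growth, read with BacTiter-Glo luminescence, gave the measured signal.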
FUS yeast rescue: rescues growth of FUS-expressing yeast; S. cerevisiae FUS-expressing, growth rescue, OD600, 24 h; Potency, µM (titrated, usually from 76.6 µM), most hits filed as activators; actives 0.24% (n = 390,000); AID 1347120; further: nearly all actives have a fitted effect of over 55% in size
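Yeast expressing FUS under galactose induction, OD 0.005 in 2% galactose medium; compounds in a dilution series, 24 h at 30C. Growth rescue by absorbance at 600 nm; CP55940 positive control, DMSO negative.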
Abeta yeast res: compounds reversing amyloid beta toxicity in yeast; yeast expressing A-beta42, growth rescue, OD600, 48 h; response scale: 0% DMSO, 100% iron-clioquinol control; Potency, µM (top dose mostly 46.1 µM), actives largely listed as activators; actives 0.063% (n = 410,000); further: nearly all actives have a fitted effect of over 55% in size
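Growth rescue measured by 600 nm absorbance after 48 h yeast culture at 30 C with compound. Values normalized between DMSO and an equimolar ferric chloride plus clioquinol control.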
A number is an active result; - = inactive; ? = inconclusive; . = no result given; [ ] = dose if it differs, or a comment. The call rests on the fitted dose curve; in most records, active means well fitted curve in the direction sought with a large enough effect; inconclusive means small, poorly fitted or top-dose-only effect, or another doubt; inactive means no such curve, though single readings can be large; an effect the other way counts as inactive or inconclusive.

SMILES | Mito fusion act | AT treatment | TDP43 rescue | aSyn yeast inh | FUS yeast rescue | Abeta yeast res
O=C(Nc1ccccc1)Nc1nc2ncccn2c1-c1ccc(F)cc1 | . | . | . | . | - | .
CCC(=O)N(C)CCc1cc2c(c(OC)c1/C=N/Nc1ccc(C(=O)O)cc1)OCO2 | - | 39.8µM | - | - | - | -
CCOC(=O)c1ccc(NC(=O)c2c(NCc3ccc(OC)c(OC)c3OC)sc3c2CCC(C)C3)cc1 (stereo not drawn) | . | . | - | . | - | -
NC(Cc1ccc(C(F)(F)F)cc1)c1csc(NC(=O)NCCc2ccccc2)n1 (stereo not drawn) | . | . | - | - | 22.4µM | -
Cc1ccc(CNC(=O)CS(=O)(=O)c2cccc3nsnc23)cc1 | . | . | - | - | - | -
O=C(Nc1ccccc1)O/N=C/c1ccc(F)cc1 | - | - | 10µM | - | - | -
CCOc1ccc(N=Nc2ccc(O)c3ncccc23)cc1 | - | - | ? | 13µM | - | ?
Cc1nc(N2CCN(C(=O)COc3ccccc3)CC2)c2c(C)c(C)sc2n1 | - | - | 15.8µM | - | - | -
Cc1ccc(Cl)c2sc(N3CCN(C(=O)C4CC4)CC3)nc12 | . | . | 14.1µM | . | ? | -
COc1ccc(CNc2ncnc3c2c(-c2ccccc2)cn3-c2ccc(C)c(Cl)c2)cc1 | . | . | - | . | - | -
CCOc1ccccc1C1CC(=O)Nc2c1c(=O)n(C)c1ncnn21 (stereo not drawn) | . | . | - | - | - | -
NS(=O)(=O)c1ccc(NC(=O)CSc2nc3ccccc3c(=O)n2-c2ccc(Br)cc2)cc1 | . | . | . | . | - | .
COc1cccc(-c2nc(SCC(=O)Nc3ccc4c(c3)OCO4)c(-c3ccccc3)[nH]2)c1 | . | . | 22.4µM | . | ? | -
CC(C)N(C(=O)[C@H]1C[C@H](CC(=O)NCC23CC4CC(CC(C4)C2)C3)C(=O)N2CCc3c([nH]c4ccc(Cl)cc34)[C@]12C)C(C)C | . | - | - | ? | - | -
O=C(c1ccc(CS(=O)(=O)c2c(Cl)cccc2Cl)o1)N1CCN(c2ccccc2)CC1 | . | . | - | . | 28.2µM | -
O=C(c1cnn(-c2ccc(F)cc2)c1-n1cccc1)N1CCN(c2ccccc2)CC1 | . | . | 14µM | - | - | -
COc1ccc(S(=O)(=O)Cc2ccc(C(=O)N3CCN(c4cccc(C)c4C)CC3)o2)cc1 | ? | - | 25.1µM | - | - | -
C=C1CC(COc2cc(=O)oc3ccccc23)(c2ccccc2)OC1=O (stereo not drawn) | . | . | - | - | . | -
COc1cccc(C(=O)NCC(c2cccs2)N2CCc3ccccc32)c1 (stereo not drawn) | 15.8µM | - | ? | - | - | -
O=C(OCCCCSc1nnc(-c2cccc3ccccc23)o1)c1ccc(F)cc1 | . | . | . | . | - | .
CCCCCc1ccc(NC(=O)O[C@@H]2CC[C@@]34CCCN3C(=O)CCC[C@H]4C2)cc1 | . | . | . | . | 22.4µM | .
COc1ccc(N2CCN(C(c3cccs3)c3nnnn3C3CCCC3)CC2)cc1 (stereo not drawn) | 11.2µM | - | - | - | - | -
CC(C)=CC(=O)Nc1ccc(OCc2ccccc2)cc1 | - | - | 13µM | - | - | -
Cc1cc2oc(C(=O)NCc3ccccc3)cc(=O)c2cc1C | ? | - | - | - | - | -
CC(=O)Nc1ccc(C(=O)OCc2ccc(F)cc2Cl)cc1 | 12.6µM | - | -[0.397 µM] | - | - | -
SMILES | Mito fusion act | AT treatment | TDP43 rescue | aSyn yeast inh | FUS yeast rescue | Abeta yeast res
Cc1c(C(=O)NCCc2ccc(Cl)cc2)sc2nc3n(c(=O)c12)CCC3 | - | - | ? | - | - | -
Cc1onc(-c2ccccc2)c1-c1ccnn1C(=O)NC(C)C | - | - | 11µM | - | - | -
CN(CC(=O)Nc1c(Cl)cccc1Cl)C(=O)c1cc(-c2cccs2)nn1-c1ccccc1 | 20µM | - | - | - | . | -
CN1C2=NC(c3ccccc3)CC(=O)N2/C(=C\c2ccccc2)C1c1ccccc1C(F)(F)F (stereo not drawn) | . | . | . | . | - | .
CC(C)(C)NC(=O)C[n+]1ccc(C(N)=O)cc1 | - | - | - | 35µM | - | -
CN(Cc1ccc(Cl)cc1Cl)C(=O)CNC(=O)c1ccco1 | - | - | - | - | - | -
Cc1cccc(N2CC(c3nc4ccc(C)cc4[nH]3)CC2=O)c1 (stereo not drawn) | . | . | - | . | - | -
CCOc1ccc(NS(=O)(=O)c2cc(NC(=O)c3cccc(C)c3)ccc2Cl)cc1 | 22.4µM | - | - | - | ? | -
CCc1ccc(NC(=O)c2nn(-c3ccc(OC)cc3)c(=O)c3c2c2ccccc2n3C)cc1 | . | . | - | . | - | -
CCOc1ccc(NC(=O)CN(c2ccc(Cl)cc2C)S(=O)(=O)c2ccccc2)cc1 | . | . | - | . | 22.4µM | -
COc1ccc(Cc2c(-c3ccco3)nc3c(C)cc(Br)cn23)c(C)c1 | . | . | - | - | - | -
CC(=O)c1sc(Nc2ccc(Oc3ccccc3)cc2)nc1C | . | . | 35µM | - | - | -
CCCCCCCCN1C(=O)[C@H](CC(=O)N2CCOCC2)C[C@@]2(C(=O)OC)CC(C)(C)CC=C12 | . | . | ? | ? | 13µM | -
COC(=O)[C@@]12CCCN1[C@H](c1ccc(-c3ccc4c(c3)OCO4)c(OC)c1)[C@H]1C(=O)N(C)C(=O)[C@H]12 | - | - | - | - | ? | -
CCc1cccc(N2C(=O)CSC23C(=O)Nc2ccccc23)c1 (stereo not drawn) | . | . | - | - | - | -
COC(=O)[C@]12C[C@H](CC(=O)N3CCCCC3)C(=O)N(CCc3ccc(OC)c(OC)c3)C1=C[C@H](C(C)(C)C)O[C@@H]2C | . | . | . | . | - | .
COc1cc(N(C)C)ccc1/C=C/c1ccnc2ccccc12 | . | . | . | - | . | .
Cc1ccccc1CC(=O)NC1CCCc2ccccc21 (stereo not drawn) | - | - | - | - | - | -
Cc1ccc(/C=C/c2onc(C)c2S(=O)(=O)N2CCC(C(=O)N3CCC(N(C)C(C)C)CC3)CC2)cc1 | . | . | - | . | - | -
Nc1ccc(-c2nc3cc([N+](=O)[O-])ccc3o2)cc1 | - | 40µM | - | - | - | -
O=C(CSc1cccc[n+]1[O-])CSc1cccc[n+]1[O-] | - | - | 3.55µM | ? | - | ?
COc1cc(C(C)=O)ccc1OCC(=O)c1cc(C)n(C2CC2)c1C | - | - | 25µM | - | - | -
Fc1ccc(N2CCN(C(c3cccs3)c3nnnn3C3CCCC3)CC2)cc1 (stereo not drawn) | - | - | - | - | - | -
COc1cc(C=O)ccc1OCc1cccc(Br)c1 | - | - | 20µM | - | . | -
Cc1cccc(CNC(=O)CCCN2C(=O)COc3ccc(C)cc32)c1 | . | . | ? | . | - | -
